Tests used:
Test in all cases: PBM binding z-score (relative to random genomic background probes); higher = stronger binding; sequences stand for … in GC…GCGATTGACAGCGTAGAATGAAGG
[1] = test system: FXR:RXRa (NR concentration 270 nM, RXRa partner concentration 90 nM)
In short: (§1)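 Ligand-free nuclear receptor dimers were applied to custom Agilent 4×180K protein-binding microarrays whose double-stranded probes carried direct-repeat seeds, single-nucleotide variants, half-site ablations and random human genomic background sequences in 34-nt variable regions. Incubation lasted 1 h. Binding z-scores were computed against the random background probes from regression-normalized fluorescence.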

[2] = test system: LXRa:RXRa (NR concentration 270 nM, RXRa partner concentration 90 nM)
In short: as §1

[3] = test system: LXRa homodimer (NR concentration 270 nM)
In short: as §1

[4] = test system: LXRb:RXRa (NR concentration 270 nM, RXRa partner concentration 90 nM)
In short: as §1

[5] = test system: LXRb homodimer (NR concentration 270 nM)
In short: as §1

[6] = test system: PPARa:RXRa (NR concentration 270 nM, RXRa partner concentration 90 nM)
In short: as §1

[7] = test system: PPARg:RXRa (NR concentration 180 nM, RXRa partner concentration 90 nM)
In short: as §1

[8] = test system: PPARg:RXRa 270nM:90nM, anti-RXR (NR concentration 270 nM, RXRa partner concentration 90 nM)
In short: as §1

[9] = test system: PPARg:RXRa 30nM:10nM, anti-RXR (NR concentration 30 nM, RXRa partner concentration 10 nM)
In short: as §1

[10] = test system: PPARg:RXRa 90nM:30nM, anti-RXR (NR concentration 90 nM, RXRa partner concentration 30 nM)
In short: as §1

[11] = test system: PPARg:RXRa DBDmut IVT, anti-RXR (DBD mutation: RXRa K156A/R161A, NR concentration 270 nM, RXRa partner concentration 90 nM)
In short: as §1

[12] = test system: PPARg:RXRa IVT, anti-PPARg (NR concentration 270 nM, RXRa partner concentration 90 nM)
In short: as §1

[13] = test system: PPARg DBDmut:RXRa IVT, anti-PPARg (DBD mutation: PPARg1 K132A/R137A, NR concentration 270 nM, RXRa partner concentration 90 nM)
In short: as §1

[14] = test system: PPARg DBDmut IVT, anti-PPARg (DBD mutation: PPARg1 K132A/R137A, NR concentration 270 nM)
In short: as §1

[15] = test system: PPARg homodimer (NR concentration 180 nM)
In short: as §1

[16] = test system: PXR:RXRa (NR concentration 270 nM, RXRa partner concentration 90 nM)
In short: as §1

[17] = test system: PXR homodimer (NR concentration 270 nM)
In short: as §1

[18] = test system: RARa:RXR (NR concentration 270 nM, RXRa partner concentration 90 nM)
In short: as §1

[19] = test system: RARa homodimer (NR concentration 270 nM)
In short: as §1

[20] = test system: RARb:RXRa (NR concentration 270 nM, RXRa partner concentration 90 nM)
In short: as §1

Sequence | PBM binding z-score [1] | PBM binding z-score [2] | PBM binding z-score [3] | PBM binding z-score [4] | PBM binding z-score [5] | PBM binding z-score [6] | PBM binding z-score [7] | PBM binding z-score [8] | PBM binding z-score [9] | PBM binding z-score [10] | PBM binding z-score [11] | PBM binding z-score [12] | PBM binding z-score [13] | PBM binding z-score [14] | PBM binding z-score [15] | PBM binding z-score [16] | PBM binding z-score [17] | PBM binding z-score [18] | PBM binding z-score [19] | PBM binding z-score [20]
CCTTACGGGTCACGAGGTTCTAGCACGACGAGCG | 6.53 | 4.22 | -0.19 | 3.53 | 0.0881 | 5.66 | 6.59 | 6.31 | 3.2 | 5.36 | 4.32 | 5.09 | 0.979 | -0.156 | 2.86 | 4.06 | -0.111 | 5.48 | 0.989 | 4.41
ACTATTAGTTGACATAGGGCAACCGATACGACGC | 0.176 | 0.333 | 0.152 | 0.7 | 0.719 | 0.537 | 1.45 | 0.934 | 0.646 | 1 | 0.444 | 0.742 | 1.27 | 1.22 | 0.811 | 0.547 | 0.504 | 0.635 | 0.879 | 1.19
CCAACTAGGTCACGAAAGGTCAAAGTCGAATGAC | 7.46 | 8.21 | 7.89 | 7.27 | 2.78 | 6.63 | 9.92 | 8.01 | 5.92 | 8.18 | 8.35 | 8.54 | 1.23 | 0.869 | 6.09 | 7.02 | 3.52 | 7.39 | 3.62 | 5.63
ATCTCTAGGTAACAAGTTCAGAGAAAGAGAGGAC | 0.853 | 0.957 | 0.71 | 0.814 | 0.838 | 1.67 | 1.71 | 2.04 | 0.949 | 1.76 | 2.92 | 2.66 | 0.959 | 2.27 | 0.923 | 1.59 | 1.6 | 1.1 | 1.3 | 1.53
CAAACTAGGTCACAGAAGTCAAAGTCCGTGCGTA | 4.23 | 3.17 | 0.883 | 2.77 | 0.529 | 5.49 | 8.96 | 7.26 | 5.36 | 6.93 | 8.28 | 9.03 | 4.57 | 2.37 | 2.34 | 2.34 | 0.405 | 3.34 | 0.949 | 4.35
ATATGTAGGTTATGGGGTCATTCAGTTTGCGCAT | 5.54 | 5.12 | 3.61 | 5.55 | 2.36 | 5.91 | 8.65 | 7.03 | 5.67 | 7.31 | 7.59 | 7.35 | 1.83 | 2.58 | 3.35 | 6.12 | 11.7 | 6.45 | 2.37 | 3.54
CCTACTGGGCCAAACAGGTCATTGATGCCGATAA | 0.606 | 0.905 | 0.657 | 1.55 | -0.709 | 2.56 | 1.79 | 2.18 | 0.412 | 1.43 | 4.31 | 3.92 | 0.0161 | -0.301 | 1.42 | 1.37 | 0.801 | 1.71 | 0.102 | 1.68
ATCTCTAGGTAACCAAGTTGAGTGAATGCCGAAC | 0.189 | 0.0773 | 0.252 | 0.0776 | 0.391 | 0.54 | 0.337 | 0.316 | -0.0449 | 0.238 | 3.51 | 2.64 | 0.787 | 1.26 | 0.031 | -0.00792 | 0.194 | 0.144 | 0.0193 | 0.243
TCTTGTAGATCATTAGAGGTTAAGAAAGTGCGCT | 1.06 | 4.79 | 1.68 | 2.27 | 0.3 | 1.77 | -0.111 | 1.81 | 2.85 | 2.33 | 1.84 | 1.01 | 0.756 | 0.793 | 0.628 | 3.16 | 0.436 | 1.89 | 0.575 | 1.01
TAGCCTAGGTCATTAAGGGGCCAGTATAGAAAGC | 3.58 | 3.35 | 0.285 | 2.67 | 0.552 | 3.21 | 1.75 | 2.07 | 0.301 | 1.11 | 1.56 | 2.58 | 0.422 | 0.198 | 0.937 | 1.36 | -0.202 | 2.18 | 0.00876 | 3.64
CAAACTAGGTCAAAGTCAAAGTCGGTTTGTGCCA | 4.66 | 3.77 | 0.899 | 2.64 | 1.02 | 5.18 | 8.68 | 7.7 | 6.17 | 8.03 | 8.48 | 8.78 | 4.97 | 3.93 | 1.7 | 1.63 | -0.171 | 2.61 | 0.68 | 4.01
GCTTACGGGTCAACGGTTATAGCATGAATAGAAT | 5.44 | 3.55 | -0.033 | 3.68 | -0.198 | 5.55 | 6.07 | 5.8 | 3.19 | 5.2 | 4.03 | 4.42 | 2.69 | 0.764 | 1.62 | 3.16 | 0.0463 | 4.02 | 0.362 | 4.08
CAAACTAGGTCTCGAAAGGTCAAAGTCGAATGAC | 4.95 | 5.78 | 5.59 | 5.49 | 1.63 | 5.51 | 5.33 | 5.32 | 2.94 | 4.72 | 5.54 | 5.71 | 2.45 | 0.645 | 3.86 | 5.61 | 2.13 | 6.33 | 2.57 | 4.4

Source: the supplement of paper PMC6555819
